Screening data deposited in PubChem by Corson Lab, School of Medicine, Indiana University.
The full list was thinned out, with hits kept by preference.
FECH block: inhibitors of human ferrochelatase, primary screen, biochemical, purified FECH, Ni-mesoporphyrin absorbance; Ni-mesoporphyrin absorbance 550 nm; 3.3% of 20,000 active; Ferrochelatase, mitochondrial (Homo sapiens), P22830; AID 1671448, 2021; calls only at 10 µM (by protocol);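 active means enzyme reaction rate more than 3 SD below the solvent-only control wells on the same plate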;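 further: lower slope than DMSO wells means FECH inhibition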
Target sequence (P22830 whole entry, looked up): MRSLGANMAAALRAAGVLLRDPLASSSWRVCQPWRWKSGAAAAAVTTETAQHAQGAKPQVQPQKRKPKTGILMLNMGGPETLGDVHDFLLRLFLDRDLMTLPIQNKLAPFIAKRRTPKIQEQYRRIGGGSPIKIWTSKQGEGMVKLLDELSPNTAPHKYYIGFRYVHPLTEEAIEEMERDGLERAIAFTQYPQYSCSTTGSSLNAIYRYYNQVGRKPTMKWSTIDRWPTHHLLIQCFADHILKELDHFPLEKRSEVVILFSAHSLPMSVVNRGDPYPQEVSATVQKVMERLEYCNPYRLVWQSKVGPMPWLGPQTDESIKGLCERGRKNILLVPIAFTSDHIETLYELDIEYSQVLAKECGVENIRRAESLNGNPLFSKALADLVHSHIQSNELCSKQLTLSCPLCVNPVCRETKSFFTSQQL
* marks the source's active call; other numbers are inactive results; i = inactive; + = active, no number.

SMILES | FECH block
Cc1cc(C)cc(C(=O)Nc2ccc(Nc3nc(C)cc(N(C)C)n3)cc2)c1 | +
CCCc1c(C)nc2ncnn2c1Sc1ccc(NC(=O)Cc2ccc(OC)cc2)cc1 | i
O=C(c1cccc2ccnn12)N1CCc2c([nH]c3ccccc23)C1 | i
O=C(NCCc1cnc[nH]1)c1ccc(CN2C(=O)CCn3nccc32)cc1 | i
CCCc1c(C)nc2ncnn2c1Sc1ccc(NC(=O)c2ccc(OC)c(OC)c2)cc1 | +
COCCc1noc(CN2C[C@H]3CC=CC[C@H]3C2)n1 | i
Cc1ccncc1C(=O)N1CCCn2nc(C(=O)NCCN(C)C)cc2C1 | i
CCN1C(SCC(=O)NCc2ccc(C)cc2)=NS(=O)(=O)c2ccccc21 | +
CC(Cc1cnccn1)NC(=O)c1cc(-c2ccccc2)nn1C (configuration not stated) | i
Cc1cc(C)nc(NC(=O)c2cccc(CN3CCCC(C(N)=O)C3)c2)c1 (configuration not stated) | i
CC(C)(C)c1ccc(-c2nc3nc(CN4CCN(c5ccc(F)cc5)CC4)cc(=O)n3[nH]2)cc1 | i
COc1ccc(-c2cc(C(=O)NCc3cccc(C)c3)[nH]n2)cc1S(N)(=O)=O | i
Cc1ccc(C(=O)N(Cc2nc3nc(C)cc(C)n3n2)c2ccc(F)cc2)cc1 | i
COc1c(F)cccc1C(=O)NC(C)c1cnn(C)c1 (configuration not stated) | i
Cn1nc(C(F)(F)F)c2cc(C(=O)N3CCCC(c4ccn[nH]4)C3)sc21 (configuration not stated) | i
COC(=O)CNS(=O)(=O)c1cc(N2C(=O)CCS2(=O)=O)ccc1OC | i
CCN(CC)CCCNC(=O)C1CCN(c2ccc(-c3cccc(C)c3)nn2)CC1 | +
CC(=O)NCCN1CCc2onc(C(c3ccccc3)c3ccccc3)c2C1 | i
CCCc1cc(=O)n2[nH]c(CNc3ccccc3F)nc2n1 | +
Cc1ccc(OCC(=O)Nc2ccccc2Sc2c(C)c(C)nc3ncnn23)cc1 | i
COc1ccccc1CNC(=O)CN(C)Cc1c(C)nn(C)c1C | i
O=C(NCC(CO)Cc1cccs1)c1cccnc1 (configuration not stated) | i
COC(=O)CC1=CC(=O)N(CC(=O)Nc2cccc(C(F)(F)F)c2)c2ccccc2N1 | i
Cc1ncsc1CCn1ccnc1-c1cnc(-c2cccs2)nc1 | i
CCCSCCCN1C(=O)c2nc3ccccc3n2CC1(C)C(=O)NCCC(C)C (configuration not stated) | i
SMILES | FECH block
Cc1cccc(-c2cc(N3CCN(S(=O)(=O)c4cc(F)ccc4F)CC3)ncn2)c1 | i
COc1ccc(CNC(=O)CSc2cc(N3CCCCC3)ncn2)cc1 | i
COc1cc2c(cc1NC(C)=O)C(c1cc(C(C)C)ccc1OC)CC(=O)N2 (configuration not stated) | i
COc1ccc(CNC(=O)C2CCCN2S(=O)(=O)c2ccc3c(c2)CCCC(=O)N3)cc1 (configuration not stated) | i
Cc1cccc(NS(=O)(=O)c2cc(C(=O)N3CCCCC3)cs2)c1C | i
O=C(CSc1ccncc1)N1CCCC(c2ccccc2)C1 (configuration not stated) | i
CC1CCCN(C(=O)c2[nH]cnc2C(=O)NCc2ccccc2)C1 (configuration not stated) | i
Cc1ccc(CNC(=O)c2nc[nH]c2C(=O)NCc2ccccn2)o1 | +
Cc1ccc(NCc2cc(=O)n3[nH]c(-c4ccccc4C)nc3n2)cc1 | +
Cc1ccc(C2=CC(c3c(F)cccc3Cl)n3nc(NC(=O)CCc4ccccc4)nc3N2)cc1 (configuration not stated) | i
CCc1nc(C)c(C(=O)N(C)Cc2cc(C(C)(C)C)n[nH]2)o1 | i
COc1ccccc1NC(=O)C1CCCN1S(=O)(=O)c1cc2c(cc1C)NC(=O)CO2 (configuration not stated) | i
Cc1cccc(CN(C)Cc2cn[nH]c2-c2ccc(F)cc2)c1O | i
COc1cccc(Cn2c(CNC(=O)c3ccc(OC)cc3OC)nc3cccnc32)c1 | +
CCn1nc(-c2ccccc2)c(-c2ccccc2)c(C(=O)Nc2ccc(S(N)(=O)=O)cc2)c1=O | +
O=C(NC1CC1)C1CCN(c2ccc(-c3ccccc3)nn2)CC1 | +
O=C(CCCN1C(=O)c2cccnc2Sc2ccccc21)Nc1cc(-c2cccc(Cl)c2)no1 | i
COc1ccc(N2C(=O)CCS2(=O)=O)cc1S(=O)(=O)Nc1cc(C)ccc1C | i
CC(=O)Nc1ccc(S(=O)(=O)N2CCN(c3nc(C)cc(N4CCOCC4)n3)CC2)cc1 | i
O=c1cc(CNc2ccccc2)nc2nc(NCc3ccc(Cl)cc3)[nH]n12 | i
CCN1C(SCC(=O)Nc2cc(OC)cc(OC)c2)=NS(=O)(=O)c2ccccc21 | i
Cc1cccc(C(=O)Nc2nc3n(n2)C(c2c(F)cccc2Cl)C=C(c2ccc(Cl)cc2)N3)c1 (configuration not stated) | +
Cc1cc(=O)n2[nH]c(NCc3ccc(C(=O)Nc4ccc(Br)cc4)cc3)nc2n1 | i
O=C(Cc1cccc(Cl)c1)NCCn1c(C(F)(F)F)nc2cccnc21 | i
CCCc1c(C)nc2ncnn2c1Sc1ccccc1NC(=O)c1ccc(F)cc1 | i
SMILES | FECH block
Cc1nn(CC(=O)N2C[C@H](N(C)C)C[C@H]2CO)c(=O)c2ccccc12 | i
Cc1ncnc(NCc2cccnc2Oc2cccc(C(F)(F)F)c2)c1C | i
CCCn1cnc2nc(CSc3ccccc3NC(=O)c3ccc(F)cc3)cc(=O)n21 | +
Cc1ccc(OCC(=O)Nc2cc(N3CCCS3(=O)=O)ccc2C)cc1 | i
CN1CCN(CCCNC(=O)c2cccn2-c2nnc(N3CCCCC3)s2)CC1 | i
CCc1ccc2c(c1)-c1ccccc1S(=O)(=O)N2CC(=O)Nc1cc(C)ccc1C | +
Cc1ccc2cc(-c3noc(CCC(=O)NC(C)(C)C)n3)c(=O)[nH]c2c1 | i
Cc1cc(NC(=O)COc2ccccc2C)n(-c2ncnc3c2cnn3-c2cccc(Cl)c2)n1 | i
CCOc1ccc(NC(=O)Nc2ccc(Sc3cc(CC)nc4nc(C)nn34)cc2)cc1 | i
CCOc1c(N2CCN(c3cccc(C)c3C)CC2)c(=O)c1=O | i
Cc1ccc2cc(-c3noc(CCC(=O)N4CCC(C)CC4)n3)c(=O)[nH]c2c1 | i
CCCc1c(C)nc2ncnn2c1Sc1ccccc1NC(=O)c1cccc(OC)c1 | +
O=C(c1csc(S(=O)(=O)Nc2ccccc2F)c1)N1CCCCC1 | i
CCN1CCN(C(=O)C2CCN(c3ccc(-c4cccs4)nn3)CC2)CC1 | i
CCCC(=O)Nc1ccc(Sc2c(CC)c(C)nc3ncnn23)cc1 | i
CNC(=O)c1[nH]cnc1C(=O)NCc1ccccc1 | +
Cc1ccc(NC(=O)CSc2nnc(-c3ccccc3NC(=O)c3ccccc3)c(=O)[nH]2)cc1 | i
O=C(CN1C(=O)C2CCCCN2C(=O)c2ccccc21)NCc1ccccc1 (configuration not stated) | i
NS(=O)(=O)c1ccc(NS(=O)(=O)c2ccc3c(c2)NC(=O)CC(=O)N3)cc1 | i
COc1ccc(CNC(=O)CN2CCCN(Cc3ccccc3Cl)S2(=O)=O)cc1 | i
Cc1cccn2c(Cc3nn4c(C(C)C)nnc4s3)cnc12 | i
CC(=O)Nc1ccc(C(=O)N(C)C(C)Cc2cc(C)ccn2)cn1 (configuration not stated) | i
COc1ccc(NC(=O)CN2CCN(Cc3ccc(F)cc3Cl)S2(=O)=O)cc1Cl | +
